Source: PubChem BioAssay AID1030 (National Center for Advancing Translational Sciences (NCATS), 2008)
In all, about 220,000 compounds went through this assay and about 16,000 (7.3%) were called active. Not shown: some 25% with an inconclusive outcome. Many of the other results were omitted from the sample, so actives are more common in it than they were. Values without a mark were called inactive. The call rests on the fitted dose curve; in most records, active means well fitted inhibition curve with a large enough effect (not every such curve was filed as active); inconclusive means small, poorly fitted or top-dose-only effect, or another doubt; inactive means no such curve, though single readings can be large or run the other way.

target: Aldehyde dehydrogenase 1A1 (Homo sapiens) (UniProt P00352); experiment: qHTS Assay for Inhibitors of Aldehyde Dehydrogenase 1 (ALDH1A1); conditions: Purified ALDH1A1, NADH fluorescence, propionaldehyde substrate; series mostly up to 75.3 µM; activity, negative = inhibition: at the top concentration;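 on activity, negative = inhibition: plate controls were no enzyme wells and a reference inhibitor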
Sequence (P00352 whole entry, looked up): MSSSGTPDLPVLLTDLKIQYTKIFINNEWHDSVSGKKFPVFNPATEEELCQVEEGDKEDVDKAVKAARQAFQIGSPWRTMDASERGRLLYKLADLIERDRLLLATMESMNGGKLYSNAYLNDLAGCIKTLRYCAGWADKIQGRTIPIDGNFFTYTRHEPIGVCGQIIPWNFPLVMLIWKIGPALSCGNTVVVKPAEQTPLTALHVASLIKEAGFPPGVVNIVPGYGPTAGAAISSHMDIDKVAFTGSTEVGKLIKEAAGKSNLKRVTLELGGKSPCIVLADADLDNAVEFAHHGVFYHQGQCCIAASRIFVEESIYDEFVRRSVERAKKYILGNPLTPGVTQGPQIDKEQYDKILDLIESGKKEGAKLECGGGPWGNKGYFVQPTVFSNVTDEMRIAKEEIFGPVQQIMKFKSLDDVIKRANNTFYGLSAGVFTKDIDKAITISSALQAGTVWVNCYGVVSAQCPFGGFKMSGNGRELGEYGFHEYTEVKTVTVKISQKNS
Potency means the concentration at half of the fitted maximal effect.

SMILES	activity, negative = inhibition [%]	Potency
CC1(C)CC(=O)C=C(N2CCOCC2)C1	-1.31	–
O=C(CSc1ccc2nnc(-c3ccccc3)n2n1)N1CCCc2ccccc21	-10.2	–
CCN(CC)CCNC(=O)c1ccc(NS(=O)(=O)c2ccc3c(c2)OCCO3)cc1	1.71	–
CCC(=O)N1CCC(C(N)=O)(N2CCCCC2)CC1	4.55	–
Cc1ccc(S(=O)(=O)N2CCN(CC(=O)N/N=C/c3ccc(Br)s3)CC2)cc1	0.942	–
CCN(C(=O)CSc1nc2ccccc2n1CC)C1CCS(=O)(=O)C1 (configuration not stated)	6.03	–
CCOCCCNC(=O)C(NC(=O)Cc1c[nH]c2ccccc12)c1ccc(OC)cc1 (configuration not stated)	15.4	–
CC(C)(C)c1cc(C(=O)N/N=C/c2ccc([N+](=O)[O-])s2)n[nH]1	3.41	–
CCC(=O)Nc1cccc(NC(=O)c2cccnc2)c1	-3.63	–
O=C(COC(=O)CNS(=O)(=O)c1ccccc1)NC12CC3CC(CC(C3)C1)C2	-7.67	–
O=C(Nc1ccc(F)cc1)C1CCN(C(=O)c2ccc([N+](=O)[O-])cc2)CC1	0.407	–
COc1ccc([N+](=O)[O-])cc1NC(=O)CC1SC(=Nc2cccc(C)c2C)N(/N=C(\C)c2ccc(C)cc2)C1=O (configuration not stated)	-1.71	–
S=c1[nH]nc(SCc2ccccc2Cl)c2[nH]cnc12	–	0.0316 µM (active)
Cc1ccc(CSCC(N)C(=O)O)cc1 (configuration not stated)	–	31.6 µM (active)
NC(N)=N/N=C/c1ccc(Cl)c([N+](=O)[O-])c1	4.87	–
COc1ccc(C(=O)NC(Cc2ccc(OC(=O)c3ccc(OC)cc3)cc2)C(=O)O)cc1 (configuration not stated)	-7.25	–
Cc1ccc(-c2noc(CC(c3ccccc3)c3ccccc3)n2)cc1	-4.15	–
O=C(CN1CCCCC1)Nc1ccccc1Cl	14.8	–
Clc1ccc2nc(CSc3ccccc3)cn2c1	-13.2	–
CC(C)(C)c1cc(P(=O)(c2ccccc2)c2ccccc2)ccc1O	2.97	–
O=C(O)CCN(Cc1ccccc1)S(=O)(=O)c1c(Cl)cccc1Cl	-4.7	–
CC1CCN(C(=O)c2ccc(S(=O)(=O)Cc3cc(F)ccc3F)c([N+](=O)[O-])c2)CC1	–	7.08 µM (active)
CCCC(=O)Nc1cc(OCC)c(NC(=O)NC2CCCCC2)cc1OCC	3.79	–
COc1cccc(C2c3[nH]c4ccccc4c3CCN2Cc2cccc(C)n2)c1 (configuration not stated)	-3.3	–
CCOC(=O)c1ccc(N2C(=O)CC(N3CC(C)OC(C)C3)C2=O)cc1 (configuration not stated)	–	7.94 µM (active)
COc1cccc(CN2CCNC(=O)C2CC(=O)N(C)CCc2ccccn2)c1 (configuration not stated)	-0.0979	–

SMILES	activity, negative = inhibition [%]	Potency
NNC(=O)c1cnn(-c2ccccc2)c1C(F)(F)F	–	11.2 µM (active)
COc1cc(C)c(Cl)cc1S(=O)(=O)n1ccnc1	3.9	–
Cc1ccc(N=Nc2c(C)[nH]n(-c3ccccc3)c2=O)cc1	-5.84	–
O=C(Cc1ccccc1)NNC1CC(=O)N(c2ccc(Br)cc2)C1=O (configuration not stated)	3.95	–
COc1ccc(C2C(C(C)=O)=C(O)C(=O)N2Cc2cccnc2)cc1 (configuration not stated)	1.23	–
CCCC(=O)Nc1ccccc1N1CCN(C(=O)c2ccccc2)CC1	-15.2	–
Cc1nc2cnc(Nc3ccccc3)nc2n(C[C@H]2CCCO2)c1=O	8.56	–
COc1ccc(C(=O)Nc2cc(C)ccc2NC(=O)COc2ccccc2)cc1	–	3.98 µM (active)
O=C(CCC(=O)c1cccs1)NC1CCCCCC1	-13.8	–
CC(C)CNC(=O)C(=O)Nc1ccc(N(C)C)cc1	1.43	–
CCN(CC)CCNS(=O)(=O)c1ccc(/C=C/C(=O)O)cc1	4.64	–
CS(=O)(=O)N1CCc2cc(C(=O)Nc3ccccc3)ccc21	0.559	–
CCN1CCN(CCCCOc2ccccc2F)CC1	-7.76	–
O=C(Nc1ccccc1)c1cc2ccccc2[nH]1	7.57	–
COC(=O)COc1ccc(C2NC(=O)NC(C)=C2C(=O)NCc2ccccc2)cc1OC (configuration not stated)	19.6	–
Clc1ncn(CCOc2ccccc2)c1Cl	3.6	–
COc1ccc(Cl)cc1NC(=O)CNc1ccccc1F	–	31.6 µM (active)
Cc1cc([N+](=O)[O-])c(-c2ccc(/C=N/n3cnnc3)o2)cc1Cl	4.82	–
CCOc1ccc(C(=O)NC(=S)Nc2ccc(N3CCOCC3)c(Cl)c2)cc1[N+](=O)[O-]	–	2.51 µM (active)
COc1ccc2[nH]cc(CCNc3ncnc4ccc(-c5ccc(C(=O)N(C)C)cc5)cc34)c2c1	–	25.1 µM (active)
Cc1cccc(NC(=O)c2sc3nc4c(c(-c5ccco5)c3c2N)CCC4)c1	–	12.6 µM (active)
CCn1cc(C(=O)N2CCN(C3CCCCC3)CC2)c2cc(OC)c(OC)cc2c1=O	-14.1	–
C/C(=N\OC(=O)c1ccccc1)c1c(C)nc2cc(C)ccn12	2.96	–
COC(=O)[C@H](Cc1ccccc1)NC(=O)[C@@H]1C[C@H]1[C@@H](NC(=O)OCc1ccccc1)c1ccccc1	17.6	–
COc1ccc(N2CCN(c3ccc([N+](=O)[O-])cc3Cl)CC2)cc1	4.73	–
Nc1nc(O)c(CC(=O)O)s1	3.26	–
